USP30 block: inhibitors of human USP30 deubiquitinase | purified USP30, Ub-rhodamine cleavage fluorescence | inhibition, % at 25 µM | 5.3% of 47,000 active | AID 1645860
USP17 inh: blocks human USP17 ubiquitin-rhodamine cleavage; A8MUK1; purified USP17, Ub-rhodamine cleavage fluorescence, 3 h; inhibition, % at 50 µM; 6.5% of 47,000 active; AID 1645855
Target sequence (A8MUK1 whole entry, looked up): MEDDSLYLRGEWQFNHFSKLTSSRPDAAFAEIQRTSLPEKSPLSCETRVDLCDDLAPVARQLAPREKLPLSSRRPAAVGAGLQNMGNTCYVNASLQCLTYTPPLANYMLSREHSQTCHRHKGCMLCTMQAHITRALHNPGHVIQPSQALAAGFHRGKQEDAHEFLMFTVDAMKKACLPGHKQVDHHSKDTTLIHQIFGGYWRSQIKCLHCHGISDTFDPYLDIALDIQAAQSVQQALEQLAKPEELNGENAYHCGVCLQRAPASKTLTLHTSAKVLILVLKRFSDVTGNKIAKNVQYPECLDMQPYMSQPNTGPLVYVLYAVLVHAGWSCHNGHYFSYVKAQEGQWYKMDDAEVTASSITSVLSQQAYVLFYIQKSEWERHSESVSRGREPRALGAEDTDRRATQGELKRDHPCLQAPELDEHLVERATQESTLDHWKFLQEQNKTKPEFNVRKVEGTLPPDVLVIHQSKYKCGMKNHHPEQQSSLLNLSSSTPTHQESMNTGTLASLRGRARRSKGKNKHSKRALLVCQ
USP28 block: blocks human USP28 ubiquitin-rhodamine cleavage. inhibition, % at 25 µM. 3% of 47,000 active. purified USP28, Ub-rhodamine cleavage fluorescence, 30 min
Starred values were filed as active, the others as inactive; i = inactive; / = no result shown. This is a sample that favours compounds with a hit; in the whole collection about 11% have one here. No stated cut-off is given here; in the data, active means inhibition above about 30%; inactive means the rest.

SMILES | USP30 block | USP17 inh | USP28 block
CCc1nnc(NC(=O)Cn2ncc3ccccc32)s1 | 0 | 0 | 15
Cc1nc(-c2noc3ccc(C(=O)N4CCCC4)cc23)co1 | 30* | 1 | 5
COc1ccc(OCC(O)CNC(=O)Nc2ccc(F)cc2)cc1 (stereo unspecified) | 30 | 4 | 17
CCc1cccc(-n2nnnc2N2CCN(C(=O)Nc3ccccc3CC)CC2)c1 | 0 | -5 | -6
O=C(NCc1ccc(-c2nc3ncccc3o2)cc1)c1ccccc1 | 25 | 14 | 17
Fc1cccc(Cc2nc(-c3ccc4nncn4c3)no2)c1 | / | -3 | /
CN1C(=O)COc2cc(-c3noc(C(=O)NCc4ccccc4)n3)ccc21 | 19 | 44* | 7
CC1(c2ccco2)NC(=O)N(CC(=O)Nc2ccc(N3CCCCCC3)cc2)C1=O (stereo unspecified) | -7 | 44* | 0
O=C(CN(Cc1ccccc1)S(=O)(=O)c1ccc(Cl)cc1)Nc1ccc(N2CCOCC2)cc1 | -27 | 18 | 2
CC1(NC(=O)c2ccnc(Cc3ccccc3)c2)CCS(=O)(=O)C1 (stereo unspecified) | -12 | 5 | -5
O=C(COc1ccccc1)N1CC[C@@H]2CN(Cc3ccccc3)S(=O)(=O)[C@@H]2CC1 | -20 | -17 | -18
O=C(CCn1cnc2ccccc2c1=O)Nc1ccc(Cl)cc1 | 14 | 40* | 21
COCCNC(=O)c1nc(N2CCCCC2)c2c(C)cc(C)nc2n1 | -230 | -57 | -67
O=S1(=O)Cc2ccccc2C(n2ccnc2)c2ccsc21 (stereo unspecified) | 13 | 7 | 5
CNC(=O)/C=C/C(C)=C/C(C)C(=O)c1ccc(N(C)C)cc1 (stereo unspecified) | -30 | 6 | 2
Cc1ccccc1NC(=O)c1cc2c(CO)cnc(C)c2oc1=Nc1cccc(F)c1 | 14 | 3 | -4
COc1ccc(C(=O)Nc2ccc3c(c2)Sc2ncccc2C(=O)N3C)cn1 | -35 | 7 | 65*
COCC1OC(OC2OCC3OC4(OC(C)C(O)(C(C)=O)C5OCOC54)O[C@H]3[C@H]2OC(=O)C(C)C)[C@@H](OC)[C@@H](O)C1O[C@@H]1O[C@H](C)[C@H](OC)[C@H](OC2O[C@H](C)C3OC4(C[C@@H](O)C(O[C@H]5C[C@@H](O)C(OC(=O)c6c(C)c(Cl)c(O)c(Cl)c6OC)[C@@H](C)O5)[C@@H](C)O4)O[C@@]3(C)[C@@H]2O)C1O (stereo partly specified) | -22 | -6 | -9
O=C(NC1CCCCCC1)C(Cc1ccccc1)NS(=O)(=O)c1ccc2c(c1)OCCO2 (stereo unspecified) | 2 | 49* | 5
CCCCCCCCCCCCCCCc1cc(O)cc(O)c1C(=O)O | 56* | 89* | 53*
O=C(Cn1c(-c2nc(-c3cccc(F)c3)no2)cccc1=O)NCc1ccco1 | -36 | 40* | 23
CCOc1ccccc1CNC(=O)C1CCCN(c2nc3cccnc3n(CC)c2=O)C1 (stereo unspecified) | 0 | -16 | -9
O=C(Cn1cnc2c(oc3ccccc32)c1=O)c1ccccc1 | 1 | 18 | -4
COc1cccc(Nc2ncnc3oc(C)c(C)c23)c1 | -2 | 9 | 6
Cc1nc(C2CCN(S(=O)(=O)c3ccc4c(c3)OCCO4)C2)nc2c1CCC(=O)N2C (stereo unspecified) | 13 | 26 | 8
SMILES | USP30 block | USP17 inh | USP28 block
O=C(CCC1CCCCC1)Nc1ccccc1C(=O)N1CCOCC1 | 40* | 70* | 34*
Cc1cc(-c2ncc[nH]2)nc(C2CCCN2Cc2scnc2C)n1 (stereo unspecified) | 5 | -4 | -3
Cc1nn(-c2nc3ccccc3o2)c2c1C(c1ccc(F)cc1)CC(=O)N2 (stereo unspecified) | 25 | 3 | 10
Cc1ccccc1-c1noc2ncnc(NCCN3CCCCC3)c12 | -10 | 0 | -3
Cc1cc(C)c2c(N3CCOCC3)nc(C(=O)N3CCCCC3)nc2n1 | -31 | 6 | -2
Cn1cc(-c2nc(-c3ccccn3)no2)c(=O)c2ccccc21 | 6 | -1 | -3
CCN[C@H]1C[C@@H](c2ccccc2)OC2(CCN(Cc3cn(C)nc3C)CC2)C1 | 14 | 31* | 9
O=C(Nc1cc(C(F)(F)F)cc(C(F)(F)F)c1)c1c(F)cccc1Cl | 33* | 17 | 33*
COc1cccc(-c2nc(CSc3nc4ccccc4n4c(C)nnc34)c(C)o2)c1OC | 0 | -5 | -4
O=c1c2c(nc3nc(C(c4ccccc4)c4ccccc4)[nH]n13)CCC2 | 17 | 14 | 8
COC(=O)C1Cc2ccccc2CN1Cc1c(O)ccc2ccccc12 (stereo unspecified) | -12 | 0 | -11
Cc1ccc(C(=O)Nc2nccnc2C(=O)NCc2ccccc2F)cc1 | -9 | 23 | -2
CC(C)c1ccc(-n2c(=O)c3ccccc3c3ccccc3c2=O)cc1 | 35* | 3 | 12
O=C(NCc1ccc(F)cc1)c1ccc(-c2cccs2)cc1 | / | 59* | /
CCOc1ccc(NC(=O)CSc2nnc(-c3ccccn3)n2Cc2ccco2)cc1 | -38 | -33 | -9
COc1cn(CC(=O)Nc2cccc(C)c2)c(CSc2ccc(F)cc2)cc1=O | 1 | -5 | -14
CCN1CCN(Cc2ccc(NC(=O)C3c4ccccc4C(=O)N(C4CCCC4)C3c3cccs3)cc2)CC1 (stereo unspecified) | 29 | 12 | 17
COc1cc(C(=O)OCC(=O)N2CCC(Cc3ccccc3)CC2)c([N+](=O)[O-])cc1OC | 44* | -4 | 21
O=C(c1ccc2c(c1)OCO2)N1CC(C(=O)N2CCN(c3ncccn3)CC2)C1 | 18 | 1 | 15
COc1ccccc1C(=O)Oc1ccc(-c2ccc(C#N)cc2)cc1 | 8 | 49* | 5
CS(=O)(=O)N1Cc2ccccc2CC2(CCN(Cc3ccc(O)cc3)C2)C1 (stereo unspecified) | -3 | -41 | -13
COc1ccc(OC)c(NC(=O)CC(c2ccco2)n2cccc2)c1 (stereo unspecified) | -29 | 0 | -7
CC(CO)C1=C2C/C=C(/C=O)[C@H]3C(=O)[C@H](O)[C@H](C)[C@@H]3C[C@@]2(C)CC1 (stereo partly specified) | -32 | -15 | -14
O=C(Cn1ncc2c(N3CCCC3)ncnc21)Nc1ccc(F)cc1 | 2 | 7 | 10
CC1Oc2ccccc2C(=O)N(CC(=O)c2ccc3c(c2)OCCO3)C1=O (stereo unspecified) | 23 | 13 | 31*
SMILES | USP30 block | USP17 inh | USP28 block
Cc1ccc(COc2cc(C(=O)NCc3ccccc3C)c3ccccc3n2)cc1 | 43* | 20 | 16
CCn1cnc2c(-c3ccccc3)cn(CC(=O)Nc3ccc4c(c3)OCO4)c2c1=O | -222 | 17 | -122
CC(C)N1CC[C@@H]2[C@H]1C(=O)NC[C@H](CCC(=O)N1CCCC1)N2C | 21 | -56 | 34*
COc1ccc(Cn2c3c(c(=O)[nH]c2=O)CN(CCc2ccccc2)CN3)cc1 | -5 | 3 | -1
Cc1ccc(S(=O)(=O)N2CCC(C(=O)OCC(=O)Nc3ccc4c(c3)CCC4)CC2)cc1C | 9 | 8 | 15
COc1ccc(C)cc1CCNC(=O)c1cc(C2CC2)nc2c1cnn2C(C)C | 6 | 5 | 19
O=C(Nc1cccc(S(=O)(=O)N2CCCC2)c1)c1ccc(OCc2ccccc2)cc1 | 3 | -7 | 26
COc1ccc(CC(=O)N2CCN(c3ccc(Nc4ccccn4)nn3)CC2)cc1 | 0 | / | 37*
CCOc1ccc2oc(C(=O)OCC(=O)Nc3ccc(OC(F)(F)F)cc3)c(C)c2c1 | -216 | -24 | -58
CCCCN1CCN(C(=O)C2CCCN(c3cnc4nccnc4c3)C2)CC1 (stereo unspecified) | i | -157 | -123
COc1ccc(C(=O)c2sc3nc4c(c(-c5cccnc5)c3c2N)CCC4)cc1OC | -45 | -25 | 4
Cc1cc(C)c(C#N)c(SCC(=O)Nc2ccc3c(c2)OCO3)n1 | 19 | 20 | 10

Bioassay records: PubChem BioAssay, Buhrlage Lab, Dana-Farber Cancer Institute and Novartis Institutes for BioMedical Research (Cambridge, Mass)
